This is a sample that favours compounds with a hit; in the whole collection about 19% have one here.
HepG2 tox: qHTS for Inhibitors of TGF-b: Cytotox Counterscreen; 410,000 tested, 0.76% active; HepG2 CAGA-GFP viability, ATP luminescence, 18 h; Potency, µM (top dose mostly 46.1 µM), for the others: at the top dose activity change, negative = cytotoxicity, usual class: cytotoxic; AID 588856, 2011; note: potency is the fitted concentration of half-maximal effect
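HepG2 CAGA-GFP cells (1000/well, DMEM with 1% FBS) received compound, then TGF-beta at 500 pg/mL final, and were incubated 18 hours at 37 degrees C. Viability was read by CellTiter-Glo luminescence. Media-only wells were set as complete cell-killing and DMSO as no toxicity.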
DT40 TDP1 CPT: qHTS for Inhibitors of human tyrosyl-DNA phosphodiesterase 1 (TDP1): qHTS in cells in presence of CPT | Potency, µM (highest dose often 46.2 µM), for the others: top-dose activity change, negative = growth inhibition, hits mostly inhibitors | AID 686979, 2013 | 420,000 tested, 12% active | chicken DT40 Tdp1-/-;hTDP1 cells + 20 nM CPT, ATP luminescence, 48 h; note: potency is the fitted concentration of half-maximal effect; % is set by controls: 0 for no effect and ±100 for the full control effect; nearly all actives have a fitted effect of over 55% in size
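Cell growth measured by CellTiter-Glo luminescence after a minimum 48 h, 37 C compound exposure with 20 nM CPT in Tdp1-knockout DT40 cells stably expressing hTDP1, seeded 400/well; qHTS titration format.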
TGFb SMAD3 inh: qHTS for Inhibitors of TGF-b. HepG2 CAGA-GFP TGF-b/SMAD3 reporter, GFP fluorescence, 18 h; TGF-beta stimulated, 500 pg/mL final. Potency, µM (doses to about 46.1 µM), for the others: at the top dose activity, negative = inhibition, most hits filed as inhibitors. 410,000 tested, 1.2% active; note: potency is the fitted concentration of half-maximal effect; % is set by controls: 0 for no effect and ±100 for the full control effect; nearly all actives have a fitted effect of over 65% in size
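HEPG2 CAGA-GFP reporter cells (1000/well, DMEM with 1% FBS) received compounds, then recombinant TGF-beta at 500 pg/mL final for 18 hours at 37 degrees C. Per-cell GFP summed per well was normalised to unstimulated and stimulated DMSO controls before curve fitting.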
DT40 TDP1 no CPT: qHTS for Inhibitors of human tyrosyl-DNA phosphodiesterase 1 (TDP1): qHTS in cells in absence of CPT | AID 686978, 2013 | Potency, µM (series often up to 46.2 µM), for inactives: at the highest dose activity change, negative = growth inhibition, actives largely listed as inhibitors | 420,000 tested, 15% active | DT40 Tdp1-/- hTDP1 cells, no CPT, ATP luminescence, 48 h; note: potency is the fitted concentration of half-maximal effect; % is set by controls: 0 for no effect and ±100 for the full control effect; nearly all actives have a fitted effect of over 55% in size
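A cellular qHTS used chicken DT40 cells lacking endogenous Tdp1 but carrying stably transfected human TDP1. Compounds were applied without camptothecin, and cell growth kinetics were judged by ATP-dependent luminescence after ≥48 hr.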
IL-1B inflam inh: qHTS for Inhibitors of Inflammasome Signaling: IL-1-beta AlphaLISA Primary Screen | THP-1 LPS/ATP IL-1B secretion, AlphaLISA, 16 h; hits give low values | AID 743279, 2014 | 360,000 tested, 4.7% active | activity change, % at 57.5 µM; in the data active = activity change below about -50%; inconclusive = mostly about -30% to -49%; note: % is set by controls: 0 for no effect and ±100 for the full control effect
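THP-1 cells pretreated 1 hr with compounds (up to 57.5 uM final), then stimulated with LPS (250 ng/mL final) plus ATP (1.25 mM final); secreted IL-1B measured by AlphaLISA after 16 hr, decreased signal indicating inhibition.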
ASM inhibitor: Inhibitors of Secretory Acid Sphingomyelinase (S-ASM): qHTS; AID 504937, 2011; placental ASM, HMU-PC fluorogenic substrate, 60 min; Potency, µM (doses to about 57.5 µM), for inactives: at the highest dose activity change, negative = inhibition, usual class: inhibitors; 340,000 tested, 0.006% active; note: potency is the fitted concentration of half-maximal effect
Target sequence (P17405 47-631 limits assumed): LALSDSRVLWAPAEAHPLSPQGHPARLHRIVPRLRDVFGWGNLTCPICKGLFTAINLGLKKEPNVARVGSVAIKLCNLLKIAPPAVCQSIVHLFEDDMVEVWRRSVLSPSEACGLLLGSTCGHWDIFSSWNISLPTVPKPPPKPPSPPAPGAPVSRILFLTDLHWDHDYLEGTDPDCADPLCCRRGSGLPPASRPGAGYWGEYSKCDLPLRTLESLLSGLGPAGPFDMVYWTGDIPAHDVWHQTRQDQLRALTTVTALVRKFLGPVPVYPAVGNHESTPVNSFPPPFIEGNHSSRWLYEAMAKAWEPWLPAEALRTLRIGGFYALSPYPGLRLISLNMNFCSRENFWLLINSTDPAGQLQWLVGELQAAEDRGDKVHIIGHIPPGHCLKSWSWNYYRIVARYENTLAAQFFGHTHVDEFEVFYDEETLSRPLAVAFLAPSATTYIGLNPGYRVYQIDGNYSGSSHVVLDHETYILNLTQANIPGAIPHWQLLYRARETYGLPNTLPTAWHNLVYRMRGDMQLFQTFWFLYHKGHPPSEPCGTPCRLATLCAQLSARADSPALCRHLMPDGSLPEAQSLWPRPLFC
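Steps: dispense placental human ASM, pin compound, wait 10 min at room temperature, add HMU-PC0 substrate at 9 uM final, incubate 60 min at 37 °C, add stop solution raising pH to 10, read fluorescence.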
* marks the source's active call; other numbers are inactive results; ? = inconclusive; . = no result given. Unless noted, calls come from the whole dose curve; as a rule, active = well fitted curve in the direction sought with a large enough effect; inconclusive = small, poorly fitted or top-dose-only effect, or another doubt; inactive = no such curve, though single readings can be large; an effect the other way counts as inactive or inconclusive.

SMILES	HepG2 tox	DT40 TDP1 CPT	TGFb SMAD3 inh	DT40 TDP1 no CPT	IL-1B inflam inh	ASM inhibitor
COc1ccccc1C(=O)N/C(=C/c1ccc(Br)cc1)C(=O)N1CCCC1	-39.6%	25.9µM*	?	20.6µM*	-14.0	1.6%
COc1cc2c(NC3CCN(C)CC3)nc(N3CCCN(C)CC3)nc2cc1OCCCN1CCOCC1	-11.4%	7.94µM*	10µM*	11.2µM*	.	.
COc1cc2c(C#Cc3cccnc3)c(-c3ccsc3)oc(=O)c2cc1OC	-13.9%	?	?	?	9.0	8.2%
Cc1cc(C(F)(F)Cl)n2ncc(-c3ccccn3)c2n1	-5.9%	-1.4%	0.4%	-17.3%	10.3	-0.9%
CCCCCCCCCCCCCCCC[n+]1ccc(C(N)=O)cc1	-69.2%	4.61µM*	?	2.91µM*	-102.5*	?
CCSc1ccc([C@@H]2[C@@H]3C(=O)N(CC)C(=O)[C@@H]3[C@]3(C(=O)OC)CCCCN23)cc1OC	-8.0%	-11.3%	?	?	-17.2	-0.4%
Cc1ccc(NC(=O)Cn2c(=O)n(Cc3ccccc3)c(=O)c3sc4ccccc4c32)cc1	3.1%	5.8µM*	-0.7%	5.8µM*	.	.
Cc1cc2cc(CNC(=O)c3ccc(S(=O)(=O)N4CCCCC4)cc3)ccc2n1C	-36.3%	-19.1%	-12.1%	-14.1%	11.3	1.5%
CCOC(=O)C(=NCC1CCCO1)NNc1ccccc1Cl (stereo not given)	1.26µM*	6.5%	-4.6%	-9.8%	3.3	-4.5%
COc1ccc(-c2nc(CSc3nncn4c3cc3oc(C)cc34)c(C)o2)cc1	-2.9%	?	-1.9%	?	.	.
O=C(NCc1ccccc1)C(c1ccccc1)N(C(=O)c1csnn1)c1ccccc1 (stereo not given)	-7.0%	?	-4.0%	18.4µM*	-8.4	1.4%
O=C(Nc1nc(-c2ccc(Oc3ccccc3)cc2)cs1)C1=COCCO1	-2.7%	?	?	11.6µM*	7.9	-26.1%
CC(C)/C=C1\CC/C(=C\c2ccc(N(C)C)cc2)C1=O	21.1%	-28.3%	-6.7%	?	?	-0.2%
CCCNC(=O)Cn1c(=O)/c(=C/c2ccc(-c3cccc([N+](=O)[O-])c3)o2)s/c1=C\C(=O)C(C)(C)C	3.6%	?	8.3%	?	24.7	-12.3%
Cc1ccc(C(=O)N/C(=C/C=C\c2ccccc2)C(=O)NCc2ccco2)cc1	-30.9%	?	?	?	0.0	-4.5%
CC(C)NC(=O)C1(C)CCN1Cc1cccc(Cl)c1 (stereo not given)	-5.6%	?	-7.2%	?	13.6	.
Cc1ccc(NS(=O)(=O)c2ccc(NC(=O)C3CCCO3)cc2)cc1 (stereo not given)	16.6%	?	14.1%	11.6µM*	2.3	0.8%
CCN(CC)S(=O)(=O)c1ccc(C(=O)NCC(c2cccs2)N2CCOCC2)cc1 (stereo not given)	2.0%	?	-4.4%	-15.1%	-1.5	-0.8%
O=C1CC(Sc2nnc(-c3ccccc3)o2)C(=O)N1c1ccccc1 (stereo not given)	-1.2%	2.91µM*	10.7%	4.61µM*	-17.2	-2.1%

Screens deposited in PubChem by National Center for Advancing Translational Sciences (NCATS).
